Laboratory results taken from PubChem BioAssay.
For some assays here: Entries with a potency or affinity are not part of this list. The source made the active and inactive calls. Unless noted, the rule behind the calls is not given here.

Experiments:
[1] = antimalarial activity against Dd2 strain (AID 2302;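 active = growth inhibition above 50% at the single 2 µM test dose, taken to imply half-maximal potency below 2 µM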;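 note: 0% = DMSO untreated growth and 100% = chloroquine plus artemisinin killed control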); settings: P. falciparum Dd2 in RBCs, LDH growth readout, 72 h; at 2 µM; hits give high values
[2] = human hepatoma cell viability loss – ATP luminescence, cytotoxicity control for P. falciparum antimalarial project, primary screen (AID 2303;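 active = inhibition above 50%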;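 note: 0% = DMSO wells and 100% = digitonin-killed cells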); settings: HepG2 viability, 24-48 h, at 10 µM, hits give high values
[3] = target: L-lactate dehydrogenase (Plasmodium falciparum (isolate CDC / Honduras)) (UniProt Q27743); assay: PfLDH activity inhibition – cell lysate, 3D7 strain, counter-screen for P. falciparum growth inhibition project (AID 2304);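 note: 0% = vehicle and 100% = reference inhibitor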; settings: P. falciparum 3D7 crude extract, LDH APAD/NBT absorbance; at 2 µM; hits give high values
[4] = inhibition of 3D7 malaria parasite growth – strain 3D7 (AID 2306);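 note: 0% = DMSO wells and 100% = chloroquine plus artemisinin control wells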; settings: P. falciparum 3D7 erythrocytic growth, LDH absorbance, 72 h; at 2 µM; hits give high values
[5] = target: Calcium-dependent protein kinase 1 (Plasmodium falciparum (isolate 3D7)) (UniProt P62344); assay: PfCDPK1 kinase inhibitors, biochemical, TCAMS library (AID 1159585; cut-off not given, nearly all actives have IC50 up to about 0.98 µM;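 note: inhibitors leave more ATP so luminescence rises with inhibition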); settings: recombinant PfCDPK1, Kinase-Glo ATP depletion luminescence
[6] = target: Plasmodium falciparum protein kinase 6 (PK6, PF3D7_1337100) (UniProt Q8IDW1); assay: PfPK6 kinase inhibitors, biochemical, TCAMS library (AID 1159586); settings: recombinant PfPK6, Kinase-Glo ATP depletion luminescence
[7] = target: Protein kinase 7 (PK7), Plasmodium falciparum 3D7 (PF3D7_0213400) (UniProt Q7YTF7); assay: inhibition of Plasmodium PK7 catalytic activity – biochemical, TCAMS antimalarial set, Kinase-Glo luminescence (AID 1159587); settings: recombinant PfPK7, Kinase-Glo ATP depletion luminescence
[8] = target: Calcium-dependent protein kinase 4 (Plasmodium falciparum (isolate 3D7)) (UniProt Q8IBS5); assay: PfCDPK4 kinase inhibitors, biochemical, TCAMS library (AID 1159588; cut-off not given, nearly all actives have IC50 up to about 0.91 µM); settings: recombinant PfCDPK4, Kinase-Glo ATP depletion luminescence
Sequence of Calcium-dependent protein kinase 4 (Plasmodium falciparum (isolate 3D7)) (Q8IBS5 whole entry, looked up): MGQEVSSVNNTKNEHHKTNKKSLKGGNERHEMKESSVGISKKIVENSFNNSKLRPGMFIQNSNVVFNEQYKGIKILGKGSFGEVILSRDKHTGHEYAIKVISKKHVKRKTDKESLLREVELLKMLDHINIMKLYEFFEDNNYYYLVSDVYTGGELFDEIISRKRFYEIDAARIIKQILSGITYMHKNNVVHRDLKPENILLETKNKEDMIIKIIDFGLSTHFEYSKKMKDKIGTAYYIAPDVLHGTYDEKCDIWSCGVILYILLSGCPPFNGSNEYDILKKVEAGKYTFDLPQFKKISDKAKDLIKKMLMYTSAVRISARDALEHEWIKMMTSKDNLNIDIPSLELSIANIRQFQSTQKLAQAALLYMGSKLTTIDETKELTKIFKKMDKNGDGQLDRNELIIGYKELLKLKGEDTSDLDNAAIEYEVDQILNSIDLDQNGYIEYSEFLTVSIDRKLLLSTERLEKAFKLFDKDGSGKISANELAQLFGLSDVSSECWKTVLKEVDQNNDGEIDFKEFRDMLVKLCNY

Sequence of Calcium-dependent protein kinase 1 (Plasmodium falciparum (isolate 3D7)) (P62344 whole entry, looked up): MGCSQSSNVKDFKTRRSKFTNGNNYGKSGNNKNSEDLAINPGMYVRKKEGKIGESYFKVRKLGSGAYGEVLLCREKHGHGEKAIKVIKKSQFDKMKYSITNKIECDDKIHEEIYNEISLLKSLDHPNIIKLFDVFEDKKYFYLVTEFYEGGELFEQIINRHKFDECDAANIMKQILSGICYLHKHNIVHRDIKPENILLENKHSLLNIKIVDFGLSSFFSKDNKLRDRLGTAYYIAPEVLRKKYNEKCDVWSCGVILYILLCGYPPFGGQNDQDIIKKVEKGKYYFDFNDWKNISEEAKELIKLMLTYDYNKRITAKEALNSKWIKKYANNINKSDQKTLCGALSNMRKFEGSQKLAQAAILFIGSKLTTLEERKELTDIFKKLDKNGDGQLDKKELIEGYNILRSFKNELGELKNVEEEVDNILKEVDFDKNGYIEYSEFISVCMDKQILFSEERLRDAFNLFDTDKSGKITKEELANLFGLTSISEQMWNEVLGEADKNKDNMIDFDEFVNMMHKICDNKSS
Sequence of L-lactate dehydrogenase (Plasmodium falciparum (isolate CDC / Honduras)) (Q27743 whole entry, looked up): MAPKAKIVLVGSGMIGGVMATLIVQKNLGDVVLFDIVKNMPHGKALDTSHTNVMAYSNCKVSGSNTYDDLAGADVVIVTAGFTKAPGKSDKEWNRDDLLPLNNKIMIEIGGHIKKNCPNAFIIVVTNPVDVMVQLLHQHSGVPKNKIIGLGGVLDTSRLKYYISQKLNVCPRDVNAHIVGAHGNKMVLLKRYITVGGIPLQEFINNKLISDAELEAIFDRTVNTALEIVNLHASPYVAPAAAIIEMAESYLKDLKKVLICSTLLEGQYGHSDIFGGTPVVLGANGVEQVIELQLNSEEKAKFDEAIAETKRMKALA
Sequence of Protein kinase 7 (PK7), Plasmodium falciparum 3D7 (PF3D7_0213400) (Q7YTF7 1-343): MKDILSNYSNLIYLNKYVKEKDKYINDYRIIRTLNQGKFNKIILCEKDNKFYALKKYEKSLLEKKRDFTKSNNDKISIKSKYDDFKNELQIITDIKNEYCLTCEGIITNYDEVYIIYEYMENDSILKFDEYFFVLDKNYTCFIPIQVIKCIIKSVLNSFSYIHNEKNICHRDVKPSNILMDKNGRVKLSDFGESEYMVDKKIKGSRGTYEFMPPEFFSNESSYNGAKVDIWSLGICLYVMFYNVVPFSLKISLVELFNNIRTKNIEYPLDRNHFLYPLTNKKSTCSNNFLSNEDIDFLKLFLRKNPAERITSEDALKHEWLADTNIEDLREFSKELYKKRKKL
Sequence of Plasmodium falciparum protein kinase 6 (PK6, PF3D7_1337100) (Q8IDW1 1-305): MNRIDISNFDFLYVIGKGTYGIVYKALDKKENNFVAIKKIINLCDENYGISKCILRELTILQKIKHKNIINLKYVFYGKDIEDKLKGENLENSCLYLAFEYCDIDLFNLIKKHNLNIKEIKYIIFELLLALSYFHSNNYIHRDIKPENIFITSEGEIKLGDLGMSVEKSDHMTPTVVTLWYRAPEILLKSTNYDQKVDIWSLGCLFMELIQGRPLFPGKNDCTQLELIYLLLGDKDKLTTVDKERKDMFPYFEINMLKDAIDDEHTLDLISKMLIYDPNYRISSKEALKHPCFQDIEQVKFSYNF

Row | Compound | growth inhibition [1] | inhibition [2] | inhibition [3] | growth inhibition [4] | outcome [5] | outcome [6] | outcome [7] | outcome [8]
1 | O=C(NC1CCC(CCN2Cc3cccc(C(F)(F)F)c3C2)CC1)c1cccc(-c2cccnc2)c1 (stereo not given) | 67% (active) | 26% (inactive) | 2% (inactive) | 100% (active) | inactive | inactive | inactive | inactive
2 | N#Cc1ccc(CN2CCC(Oc3ccc(NC(=O)c4ccco4)cc3Cl)CC2)cc1 | 96% (active) | 7% (inactive) | 6% (inactive) | 95% (active) | inactive | inactive | inactive | inactive
3 | Cc1[nH]c(C)c(-c2ccc(-c3ccccc3F)nc2)c(=O)c1Br | 97% (active) | 2% (inactive) | -3% (inactive) | 97% (active) | inactive | inactive | inactive | inactive
4 | COc1ccc2cc(-c3nc(-c4c(Cl)cccc4Cl)[nH]c3-c3ccnc(NCCC4CCCN4C)c3)ccc2c1 (stereo not given) | 82% (active) | 11% (inactive) | 2% (inactive) | 100% (active) | inactive | inactive | inactive | inactive
5 | Cc1ccc(Nc2nc(C)cc(Nc3cccc(C#N)c3)n2)cc1 | 96% (active) | 14% (inactive) | 4% (inactive) | 101% (active) | inactive | inactive | inactive | inactive
6 | Cc1cc(N[C@@H](Cc2ccccc2)C(=O)Nc2ccccc2)nc(NCCc2cccnc2)n1 | 57% (active) | 32% (inactive) | -3% (inactive) | 95% (active) | inactive | inactive | inactive | inactive
7 | CO/C(=C\C=C\c1cc2cc(Cl)c(Cl)cc2[nH]1)C(=O)NCCCN1CCN(C2CCCCC2)CC1 | 97% (active) | 60% (active) | -3% (inactive) | 99% (active) | inactive | inactive | inactive | inactive
8 | Cc1ccc(NC(C)C(=O)Nc2ccccc2)cc1S(=O)(=O)N1CCCCCC1 (stereo not given) | 97% (active) | 12% (inactive) | -4% (inactive) | 99% (active) | inactive | inactive | inactive | inactive
9 | O=C(Nc1cccc(F)c1)c1ccc(C(=O)NC2CCN(CC3CCCCC3)C2)cc1 (stereo not given) | 15% (inactive) | 16% (inactive) | -3% (inactive) | 96% (active) | inactive | inactive | inactive | inactive
10 | O=C1CSc2ccc(CNC3CCN(CCc4c(Cl)cnc5ccc(F)cc45)CC3)nc2N1 | 52% (active) | 21% (inactive) | -2% (inactive) | 98% (active) | inactive | inactive | inactive | inactive
11 | CCCCN(CCCC)CCCN(CCCN(CCCC)CCCC)c1cc(C)nc(Nc2ccc3cc(Br)ccc3c2)n1 | 99% (active) | 52% (active) | 5% (inactive) | 101% (active) | inactive | inactive | inactive | inactive
12 | COc1c(C2CCN(CCCCNC(=O)c3cc(-c4ccc(Cl)cc4)oc3C)CC2)ccc2c1CCCC2 | 27% (inactive) | 93% (active) | 2% (inactive) | 97% (active) | inactive | inactive | inactive | inactive
13 | OCCNc1nc(Nc2ccccc2)nc2ccccc12 | 61% (active) | 5% (inactive) | 5% (inactive) | 93% (active) | inactive | inactive | inactive | inactive
14 | CN1CCN(c2cc3c(cc2Cl)CCN3C(=O)Cc2ccc(Cl)c(NC(=O)Nc3cccc(C#N)c3)c2)CC1 | 40% (inactive) | -1% (inactive) | -1% (inactive) | 99% (active) | inactive | inactive | inactive | inactive
15 | Oc1ccc(-c2cc(COc3ccccc3C(F)(F)F)c(C3=CCNCC3)cc2COc2ccccc2C(F)(F)F)cc1 | 62% (active) | 18% (inactive) | 3% (inactive) | 100% (active) | inactive | inactive | inactive | inactive
16 | COc1ccc(NC(=O)N2CCc3ccc(OCCN(C(C)C)C(C)C)cc32)cc1C(F)(F)F | 6% (inactive) | -1% (inactive) | -2% (inactive) | 90% (active) | inactive | inactive | inactive | inactive
17 | CCCCCCN1CCC(NCc2ccc(Cl)cc2)CC1 | 9% (inactive) | 19% (inactive) | -7% (inactive) | 98% (active) | inactive | inactive | inactive | inactive
18 | CC(C)(C)c1nn(-c2ccc(Cl)cc2)c2[nH]c(=O)c(CNCc3cccs3)cc12 | 77% (active) | 5% (inactive) | 3% (inactive) | 102% (active) | inactive | inactive | inactive | inactive
19 | COc1cc2nc(C)nc(Nc3ccc4c(ccn4Cc4ccccc4)c3)c2cc1OC | 99% (active) | 2% (inactive) | -7% (inactive) | 101% (active) | inactive | inactive | inactive | inactive
20 | O=C(Nc1ccc(Cl)c(Cl)c1)Nc1ccc2c(c1)CCNCC2 | 37% (inactive) | 13% (inactive) | -1% (inactive) | 86% (active) | inactive | inactive | inactive | inactive

Row | Compound | growth inhibition [1] | inhibition [2] | inhibition [3] | growth inhibition [4] | outcome [5] | outcome [6] | outcome [7] | outcome [8]
21 | N#Cc1ccc(NC(=NC2Cc3ccccc3C2)Nc2cccc(Cl)c2Cl)c(O)c1 | 77% (active) | 15% (inactive) | -10% (inactive) | 94% (active) | inactive | inactive | inactive | inactive
22 | Cc1nc(N)nc(N)c1OCCCCCCOc1ccccc1 | -3% (inactive) | 59% (active) | -2% (inactive) | 95% (active) | inactive | inactive | inactive | inactive
23 | COc1ccc(OC(C)CNC(=O)c2cc([N+](=O)[O-])ccc2-c2ccc(OC)cc2)cc1 (stereo not given) | 44% (inactive) | 18% (inactive) | 3% (inactive) | 92% (active) | inactive | inactive | inactive | inactive
24 | COC(=O)CCCOc1cc(Cc2cnc(N)nc2N)cc(OC)c1OC | -4% (inactive) | 12% (inactive) | -6% (inactive) | 95% (active) | inactive | inactive | inactive | inactive
25 | NC1CCN(c2nc(NCCc3ccc(O)cc3)nc(NCc3ccccc3-c3ccccc3)n2)CC1 | 32% (inactive) | 14% (inactive) | 4% (inactive) | 99% (active) | inactive | inactive | inactive | inactive
26 | O=[N+]([O-])c1cccc(NC(=S)N2CCCN(Cc3ccc(Cl)cc3Cl)CC2)c1 | 50% (active) | 3% (inactive) | 4% (inactive) | 94% (active) | inactive | inactive | inactive | inactive
27 | CC(C)C[C@H](NC(=O)c1cc(-c2ccc(C(C)(C)C)cc2)no1)C(=O)O (tested in a mixture with another compound) | 6% (inactive) | 3% (inactive) | -3% (inactive) | 95% (active) | inactive | inactive | inactive | inactive
28 | Cc1cc(-c2cccc3c(C(=O)N4CCc5cc6nccc(N7CCCN(C)CC7)c6cc54)cccc23)cc(C)n1 | 100% (active) | 17% (inactive) | 6% (inactive) | 100% (active) | inactive | inactive | inactive | inactive
29 | N#Cc1ccc2c(c1)CCN(CCC1CCC(NC(=O)/C=C/c3ccc4ccccc4c3)CC1)CC2 (stereo not given) | 12% (inactive) | 20% (inactive) | 4% (inactive) | 97% (active) | inactive | inactive | inactive | inactive
30 | O=C(NCCNc1noc(-c2sccc2Br)n1)c1ccc(Cl)cc1 | 1% (inactive) | -5% (inactive) | 2% (inactive) | 93% (active) | inactive | inactive | inactive | inactive
31 | Cc1ccc(CNC(=O)[C@H](Cc2ccccc2)Nc2cc(C)nc(NCCc3ccc(F)cc3)n2)cc1 | 22% (inactive) | 10% (inactive) | -3% (inactive) | 98% (active) | inactive | inactive | inactive | inactive
32 | CCCCCCn1c2c(c(=N)c3c1CCC3)CCCC2 | 76% (active) | 31% (inactive) | 4% (inactive) | 99% (active) | inactive | inactive | inactive | inactive
33 | CCOc1ccc(-c2nonc2NC(=O)c2ccc(OC(C)C)cc2)cc1OCC | 100% (active) | 13% (inactive) | -2% (inactive) | 100% (active) | inactive | inactive | inactive | inactive
34 | Oc1ccc(CN2Cc3ccccc3OC3(CCN(Cc4c[nH]c5cnccc45)CC3)C2)cc1 | 3% (inactive) | 17% (inactive) | -6% (inactive) | 101% (active) | inactive | inactive | inactive | inactive
35 | Cc1nc(-c2cccc3c(NC(=O)Nc4ccc5nccc(N6CCN(C)CC6)c5c4)cccc23)no1 | 84% (active) | -4% (inactive) | -2% (inactive) | 100% (active) | inactive | inactive | inactive | inactive
36 | CSc1cccc(Nc2nc3ccc(S(=O)(=O)NC(C)C(C)C)cc3n2[C@H](C)C(C)(C)C)c1 (stereo not given in full) | 98% (active) | -10% (inactive) | 0% (inactive) | 97% (active) | inactive | inactive | inactive | inactive
37 | O=C(N[C@@H](CC1CCCCC1)C(=O)NCCN1CCCCC1)c1ccc(O)c(-c2cccc(C(F)(F)F)c2)c1 | 97% (active) | -5% (inactive) | 6% (inactive) | 99% (active) | inactive | inactive | inactive | inactive
38 | Cc1ccc(Cn2c(N3CCC(C(=O)NCc4cccs4)CC3)nc3ccccc32)cc1 | 71% (active) | -4% (inactive) | -1% (inactive) | 99% (active) | inactive | inactive | inactive | inactive
39 | CCc1cc(NC2CCN(C)CC2)nc(Nc2cccc(OC)c2)n1 | 37% (inactive) | 22% (inactive) | -6% (inactive) | 93% (active) | inactive | inactive | inactive | inactive
40 | FC(F)(F)c1ccc(COc2cc(Cl)ccc2Cn2ccnc2)cc1 | 0% (inactive) | 13% (inactive) | -5% (inactive) | 95% (active) | inactive | inactive | inactive | inactive
